PubChem BioAssay AID2108 (National Center for Advancing Translational Sciences (NCATS), 2009)
Results filed as inconclusive are left out. Active and inactive are the calls of the source. Calls follow the shape of the dose curve; as a rule, active = well fitted curve in the direction sought with a large enough effect; inconclusive = small, poorly fitted or top-dose-only effect, or effect the other way, or another doubt; inactive = no such curve, though single readings can be large or run the other way.

target: Alpha-galactosidase A (Homo sapiens) (UniProt P06280); experiment: Confirmation of Inhibitors of Human alpha-Galactosidase Using Spleen Homogenate; conditions: alpha-galactosidase enzyme activity; series mostly up to 56.2 µM; activity change: at the top concentration; also: 0% is about no effect
Sequence (P06280 32-429 limits assumed): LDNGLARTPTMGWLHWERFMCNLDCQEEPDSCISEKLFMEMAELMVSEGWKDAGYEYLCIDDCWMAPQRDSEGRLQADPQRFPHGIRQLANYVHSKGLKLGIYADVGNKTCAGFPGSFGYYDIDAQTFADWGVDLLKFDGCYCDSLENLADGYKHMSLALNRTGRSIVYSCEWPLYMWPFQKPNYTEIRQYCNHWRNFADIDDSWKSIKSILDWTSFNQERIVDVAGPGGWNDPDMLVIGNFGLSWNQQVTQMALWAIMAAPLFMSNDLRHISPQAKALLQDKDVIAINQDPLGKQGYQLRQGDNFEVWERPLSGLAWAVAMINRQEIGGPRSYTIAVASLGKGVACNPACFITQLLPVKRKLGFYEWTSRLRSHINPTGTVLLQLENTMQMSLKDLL
From the text: NIH Chemical Genomics Center [NCGC]
NIH Molecular Libraries Probe Production Centers Network [MLPCN]
Assay Submitter (PI): Wei Zheng
Alpha-galactosidase is a homodimeric glycoprotein that hydrolyzes the terminal alpha-galactosyl moieties from glycolipids and glycoproteins. Deficiency of this enzyme results in Fabry Disease with progressive accumulation of globotriaosylceramide and other glycosphingolipids in vascular endothelial cells that causes renal failure, myocardial infarction and stroke, and premature death in patients. It has been reported that the improper folding and trafficking of alpha-galactosidase resulting from genetic mutations may account for a significant number of Fabry patients. […] We optimized this alpha-galactosidase assay in 1536-well plate format for identification of novel small molecule inhibitors or activators with structures other than the sugar analogs in order to develop new pharmacological chaperones. In particular, this assay is directed towards discovering compounds active in more natural setting, tissue homogenate, that may have been missed by screens of the purified enzyme under more stringent conditions. This assay attempted to confirm hits from the primary screening.
NCGC Assay Protocol Summary:
This is a fluorogenic enzyme assay with 4-methylumbelliferyl-alpha-D-galactopyranoside as the substrate and human spleen homogenate containing alpha-galactosidase as the enzyme preparation. Upon hydrolysis of this fluorogenic substrate, the resulting product, 4-methylumbelliferone (which excites at 365 nm and emits at 440 nm) can be detected by a fluorescence plate reader. Data were normalized to the controls for basal activity (without enzyme) and 100% activity (with enzyme). The AC50 values were determined from concentration-response data modeled with the standard Hill equation.
Assay buffer: 50 mM citric acid (titrated with potassium phosphate to pH 5.0), 0.01% Tween-20 (pH 5.0 is an optimal condition for this enzyme assay)
1536-well assay protocol for the alpha-galactosidase from human spleen homogenate:
(1) Add 2 ul/well spleen homogenate (1 ug)
(2) Add 23 nL compounds in DMSO solution. The final titration was 0.5 nM to 58 uM.
(3) Add 2 ul of substrate (1 mM final)
(4) Incubate at 37C for 40 min
(5) Add 2 ul stop solution (1M NaOH and 1M Glycine mixture, pH 10)
(6) Detect the assay plate in a ViewLux plate reader (PerkinElmer) with Ex=365 nm and Em=440nm.
Keywords: Alpha-galactosidase, Fabry Disease, pharmacological chaperone, chaperone therapy, high throughput screening, alpha- galactosidase inhibitor, MLSMR, MLSCN, NIH Roadmap, qHTS and NCGC

Structure (SMILES) | activity change | outcome
CCCCC/C=C\C/C=C\C/C=C\C/C=C\CCCC(=O)NCCCC(=O)O | -14.3% (inactive) | –
C/C(O)=C(/C#N)C(=O)Nc1cc(Br)ccc1Br | -8.06% (inactive) | –
CCOc1ccc2cc(C#N)c(=O)oc2c1 | 1.36% (inactive) | –
CC(C)(C)c1cc(C=C(C#N)C#N)cc(C(C)(C)C)c1O | -10.5% (inactive) | –
CC(=O)Nc1ccc(OC(=O)c2ccccc2N)cc1 | 6.81% [at 23.6 µM] (inactive) | –
Cc1cc(C(=O)CS(=O)(=O)c2ccc(F)cc2)cc(C)c1OC(=O)N(C)C | 2.73% [at 23.6 µM] (inactive) | –
O[C@@H]1[C@H](O)[C@H]2[C@@H](O)CCN2C[C@@H]1O | -6.64% [at 287 µM] (inactive) | –
Cc1ccc2c(CN3CC=C(c4ccccc4)CC3)cc(=O)oc2c1C | 0.701% (inactive) | –
C/C=C(/C)C(=O)O[C@H]1C(C)=C2C([C@@H]1OC(=O)CCCCCCC)[C@@](C)(OC(C)=O)C[C@@H](OC(=O)CCC)[C@@]1(O)[C@H]2OC(=O)[C@@]1(C)O (stereo partly drawn) | -13.8% (inactive) | –
Cc1cc(/C=C2/C(=O)NC(=O)N(Cc3ccco3)C2=O)c(C)n1-c1ccc(C(=O)O)cc1 | 1.17% (inactive) | –
COc1ccc(Cc2nccc3cc(OC)c(OC)cc23)cc1OC | -3.36% (inactive) | –
Cc1cc(/C=C2\C(=O)NC(=O)N(c3ccc(F)cc3)C2=O)c(C)n1-c1ccc(C(=O)O)cc1 | 0.884% (inactive) | –
CC(=O)[O][Hg][c]1ccccc1 | 4.67% [at 287 µM] (inactive) | –
OC[C@@H]1[C@@H](O)[C@H](O)[C@H]2[C@@H](O)CCN21 | -8.3% (inactive) | –
O=C(O)c1ccccc1-c1c2cc(Br)c(=O)cc-2oc2[c]([Hg])c(O)c(Br)cc12 | -13.4% [at 287 µM] (inactive) | –
O=c1[nH]c(CN2CC=C(c3ccccc3)CC2)nc2scc(-c3cccs3)c12 | -0.863% (inactive) | –
Cc1[nH]c2ccccc2c1C1=CCNCC1 | 0.948% (inactive) | –
O[C@H]1[C@H](O)[C@@H](O)CN2CC[C@H](O)[C@H]12 | – | inactive
